Measurements reported in PubChem BioAssay (EPA / NIEHS).
Several values for one entry are separate records, joined by “and”; a condition that tells them apart may be missing. Identical values can stand only once. Inconclusive results are not listed. Activity calls are given as the source filed them. Rule for the calls: active = hit-call score of the fitted dose curve at least 0.9, where 1 is the maximum; inconclusive = response in the unintended direction; inactive = score below 0.9.

Assay: Tanguay_ZF_120hpf_YSE_legacy: (Legacy) Oregon State University Tanguay Lab 120 Hour Post-fertilization zebrafish Assay for Yolk Sac Edema (AID 2283634);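 for AC50: actives raise the incidence of yolk sac edema above the DMSO baseline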
Procedure: Tanguay_ZF_120hpf_legacy is a whole embryo, multiplexed endpoint assay using zebrafish larvae exposed for 120 hours post fertilization on a 96-well plate.Tanguay_ZF_120hpf_YSE_legacy is one of one assay component(s) measured or calculated from the Tanguay_ZF_120hpf_legacy assay. It is designed to make measurements of zebrafish development as detected with brightfield microscopy of developing zebrafish embryos.Data from the assay component Tanguay_ZF_120hpf_YSE_legacy was analyzed into 1 assay endpoints. This assay endpoint, Tanguay_ZF_120hpf_YSE_legacy, was analyzed in the positive analysis fitting direction relative to DMSO as the negative control and baseline of activity. Using a type of morphology reporter, gain-of-signal activity can be used to understand changes in developmentals as they relate to the whole embryo. To generalize the intended target to other relatable targets, this assay endpoint is annotated to the zebrafish development intended target family, where the subfamily is extra-embryonic membrane development.
Zebrafish husbandry: Tropical 5D wild-type adult zebrafish were housed in at an approximate density of 1000 per 100 gallon tank at the Sinnhuber Aquatic Research Laboratory, Oregon State University, Corvallis, OR. Each tank was kept at standard laboratory conditions of 28C on a 14-h light/10-h dark photoperiod in fish water consisting of reverse osmosis water supplemented with a commercially available salt (Instant Ocean). Spawning funnels were placed into the tanks the night prior, and embryos were collected and staged. To increase bioavailability, the chorion was enzymatically removed using pronase (63.6mg/ml, >/= 3.5U/mg, Sigma-Aldrich: P5147) at 4 hours post fertilization (hpf) using a custom automated dechorionator.Chemical exposures: Six hpf dechorionated embryos were placed 1 embryo per well in a 96-well plate prefilled with 90 ul of EM using automated embryo placement systems (AEPS). Ten microliters of each row of dilution plate 2 was added to 2 exposure plates. The final DMSO concentration used was 0.64% (vol/vol). Thirty-two embryos were also exposed to 5uM trimethyltin chloride (positive control). Plates were sealed to prevent evaporation and foil covered to reduce light exposure and kept in a 28C incubator. Embryos were statically exposed until 120 hpf. At 24 hpf, embryos were assessed for photomotor response using a custom photomotor response analysis tool (PRAT) and for developmental toxicity endpoints (MO24: mortality at 24 hpf, DP: developmental progression, SM: spontaneous movement, and NC: notochord distortion). At 120 hpf, locomotor activity was measured using Viewpoint Zebralab and assessed for 18 endpoints. Zebrafish acquisition and analysis program (ZAAP), a custom program designed to inventory, acquire, and manage zebrafish data, was used to collect developmental endpoints as either present or absent (i.e., binary responses were recorded). If mortality occurred for an embryo (at either 24 or 120 hpf), the non-mortality endpoints were not measured.

| SMILES | AC50 | outcome |
| --- | --- | --- |
| O=C(O)C1(C(=O)Nc2ccc(Cl)cc2Cl)CC1 | 32.3 µM (active) |  |
| CCC(C)OC(=O)N1CCCCC1CCO (stereo not given) |  | inactive |
| CC(=O)S[C@@H]1CC2=CC(=O)CC[C@]2(C)[C@H]2CC[C@@]3(C)[C@@H](CC[C@@]34CCC(=O)O4)[C@H]12 |  | inactive |
| N#CSCSc1nc2ccccc2s1 |  | inactive |
| Oc1ccc(C(c2ccc(O)cc2)C(Cl)(Cl)Cl)cc1 |  | inactive |
| CCCCCOC(=O)COc1cc(N2C(=O)C3=C(CCCC3)C2=O)c(F)cc1Cl |  | inactive |
| COC(=O)CSc1cc(N=c2sc(=O)n3n2CCCC3)c(F)cc1Cl |  | inactive |
| CCCCOC(=O)[C@@H](C)Oc1ccc(Oc2ccc(C(F)(F)F)cn2)cc1 |  | inactive |
| O=C(Nc1ccc([N+](=O)[O-])cc1Cl)c1cc(Cl)ccc1O |  | inactive |
| CCCCOC(=O)C(C)Oc1ccc(Oc2ccc(C(F)(F)F)cn2)cc1 (stereo not given) |  | inactive |
| CCOC(=O)C(C)Oc1ccc(Oc2nc3ccc(Cl)cc3o2)cc1 (stereo not given) |  | inactive |
| CCCN(CCC)C(=O)SCC |  | inactive |
| CCN(Cc1c(F)cccc1Cl)c1c([N+](=O)[O-])cc(C(F)(F)F)cc1[N+](=O)[O-] |  | inactive |
| CCCOC(=O)c1ccc(C(=O)OCCC)nc1 | 1.17 µM (active) |  |
| COc1c(Cl)ccc(Cl)c1C(=O)O |  | inactive |
| COC(=O)c1ccc(I)cc1S(=O)(=O)NC(=O)Nc1nc(C)nc(OC)n1 |  | inactive |
| CSC(=O)c1cccc2nnsc12 |  | inactive |
| CN(C)C(=O)Nc1ccc(Cl)c(Cl)c1 |  | inactive |
| CCCCCCC(C)OC(=O)COc1nc(F)c(Cl)c(N)c1Cl (stereo not given) |  | inactive |
| CC(C)(C)[C@@H](O)[C@@H](Cc1ccc(Cl)cc1)n1cncn1 | 36.1 µM (active) |  |

| SMILES | AC50 | outcome |
| --- | --- | --- |
| N[C@@H](Cc1cc(I)c(Oc2ccc(O)c(I)c2)c(I)c1)C(=O)O |  | inactive |
| C[C@]12CC[C@@H]3c4ccc(O)cc4C[C@@H](CCCCCCCCCS(=O)CCCC(F)(F)C(F)(F)F)[C@H]3[C@@H]1CC[C@@H]2O (stereo not given in full) |  | inactive |
| CCOC(=O)c1ccc(O)cc1 |  | inactive |
| c1ccc(Nc2ccccc2)cc1 | 12.2 µM (active) |  |
| CCCN(CCC)c1c([N+](=O)[O-])cc(C(F)(F)F)c(N)c1[N+](=O)[O-] |  | inactive |
| CC(C)(c1ccc(O)cc1)c1ccc(O)cc1 | 41.7 µM (active) and 25.2 µM (active) and 38.1 µM (active) |  |
| CCOC(=O)NCCOc1ccc(Oc2ccccc2)cc1 |  | inactive |
| CCSC(=O)N(CC(C)C)CC(C)C |  | inactive |
| OB(O)O |  | inactive |
| CCCCC(CC)COC(=O)c1ccccc1C(=O)O (stereo not given) |  | inactive |
| CC(=O)[C@H]1CC[C@H]2[C@@H]3CCC4=CC(=O)CC[C@]4(C)[C@H]3CC[C@]12C |  | inactive |
| Cc1nn(C)c(Oc2ccccc2)c1C=NOCc1ccc(C(=O)OC(C)(C)C)cc1 |  | inactive |
| CCOC(=O)C(C)Oc1ccc(Oc2cnc3cc(Cl)ccc3n2)cc1 (stereo not given) |  | inactive |
| CCN(CC)C(=O)c1cccc(C)c1 |  | inactive |
| CC(C)CCCCCCc1ccc(O)cc1 |  | inactive |
| CC1(C)C(C=C(Cl)Cl)C1C(=O)OCc1cccc(Oc2ccccc2)c1 (stereo not given) |  | inactive |
| CCOC(=O)COc1cc(-n2ncc(C(F)(F)F)c(C)c2=O)c(F)cc1Cl |  | inactive |
| S=C(S)NCCNC(=S)S.[Mn+2].[S-]C([S-])=NCCN=C([S-])[S-].[Zn+2] |  | inactive |
| C=CCOC(Cn1ccnc1)c1ccc(Cl)cc1Cl (stereo not given) | 1.46 µM (active) |  |
| S=C([S-])NCCNC(=S)[S-].[Mn+2] |  | inactive |
